Records with an inconclusive call do not appear. The source made the active and inactive calls. Calls follow the shape of the dose curve; as a rule, active = well fitted activation curve with a large enough effect; inconclusive = small, poorly fitted or top-dose-only effect; inactive = no such curve, though single readings can be large or run the other way.
Biological target: Cellular tumor antigen p53 (Homo sapiens) (UniProt P04637)
Experiment: Primary qHTS for small molecule compounds that upregulate eGFP-tagged delta133p53alpha (in N-terminal) cells. (AID 2060322); also: nearly all actives have a fitted effect of over 75% in size;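 as to activation: cells pre-induced with doxycycline then dosed without doxycycline; series mostly up to about 56 µM; 0% = DMSO vehicle and 100% = reference activator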
Settings: NCI-H358 eGFP-delta133p53alpha fluorescence, 24 h; activation: stronger effect = higher value
Procedure, shortened: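 NCI-H358 cells pre-induced 24 h with 10 ng/ml doxycycline for eGFP-delta133p53alpha, plated dox-free and exposed 24 h at 37C to titrated compounds. Fixed, Hoechst-stained; gated GFP peak intensity by laser scanning cytometry, normalized to DMSO (0%) and 57.5 uM 5-azacytidine (100%).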
Potency is read from the fitted curve at half-maximal effect.

Sequence of Cellular tumor antigen p53 (Homo sapiens) (P04637 whole entry, looked up): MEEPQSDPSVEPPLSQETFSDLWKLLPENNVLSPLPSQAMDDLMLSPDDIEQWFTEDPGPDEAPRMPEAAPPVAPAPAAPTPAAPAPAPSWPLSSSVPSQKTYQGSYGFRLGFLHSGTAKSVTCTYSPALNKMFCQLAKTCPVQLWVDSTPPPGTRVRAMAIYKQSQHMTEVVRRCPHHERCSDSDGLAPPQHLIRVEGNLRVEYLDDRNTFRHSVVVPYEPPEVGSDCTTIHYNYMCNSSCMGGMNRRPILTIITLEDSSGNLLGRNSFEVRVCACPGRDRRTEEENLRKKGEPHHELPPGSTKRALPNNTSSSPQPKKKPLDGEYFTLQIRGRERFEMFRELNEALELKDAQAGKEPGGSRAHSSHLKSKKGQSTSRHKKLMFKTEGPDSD

SMILES | activation | Potency
NC(=O)n1c(O)c(C(=O)c2cccs2)c2cc(Cl)ccc21 | -6.21% (inactive) | –
Nc1ccc(S(=O)(=O)Nc2ccc(Cl)nn2)cc1 | 2.51% (inactive) | –
O=C1C(CCC(O)c2ccc(F)cc2)C(c2ccc(O)cc2)N1c1ccc(F)cc1 (stereo not given) | -15.6% (inactive) | –
CC(C)(C)C(=O)OCOC(=O)[C@@H]1N2C(=O)[C@@H](NC(=O)[C@H](N)c3ccccc3)[C@H]2SC1(C)C | 7.53% (inactive) | –
C[N+]1(C)CCCC(OC(=O)C(O)(c2ccccc2)c2ccccc2)C1 (stereo not given) | -37.9% (inactive) | –
C=C1[C@H](n2cnc3c(=O)[nH]c(N)nc32)C[C@H](O)[C@H]1CO | -20.5% (inactive) | –
CC(C)[C@@H]1CC[C@@H](C)CC1=O | 16.4% (inactive) | –
CC[C@]1(O)C[C@@H]2CN(CCc3c([nH]c4ccccc34)[C@@](C(=O)OC)(c3cc4c(cc3OC)N(C=O)[C@@H]3C45CCN4CC=C[C@](CC)([C@H]45)[C@@H](OC(C)=O)[C@]3(O)C(=O)OC)C2)C1 (stereo not given in full) | -1.44% (inactive) | –
CN(C)[C@@H]1C(=O)C(C(N)=O)=C(O)[C@@]2(O)C(=O)C3=C(O)c4c(O)cccc4C[C@H]3C[C@@H]12 | – | 17.4 µM (active)
C[C@H]1O[C@@H](O[C@H]2CC[C@@]3(C)[C@H](CC[C@@H]4[C@@H]3C[C@@H](O)[C@]3(C)[C@@H](C5=CC(=O)OC5)CC[C@]43O)C2)C[C@H](O)[C@@H]1O[C@H]1C[C@H](O)[C@H](O[C@H]2C[C@H](O)[C@H](O[C@@H]3O[C@H](CO)[C@@H](O)[C@H](O)[C@H]3O)[C@@H](C)O2)[C@@H](C)O1 | – | 1.55 µM (active)

Source: PubChem BioAssay (NCATS)
